Screens: PubChem BioAssay, National Center for Advancing Translational Sciences (NCATS)
Pf growth 48h = P. falciparum growth inhibition at 48 hours (one generation); P. falciparum luciferase growth in erythrocytes, 48 h; Potency, µM (top dose mostly 28.7 µM), inactives show at the highest dose activity change, negative = inhibition, usual class: inhibitors; actives 5.9% (n = 310,000); AID 504832; active = well fitted inhibition curve with a large enough effect; inconclusive = small, poorly fitted or top-dose-only effect, or another doubt; inactive = no such curve, though single readings can be large or run the other way; note: potency is the fitted concentration of half-maximal effect; % is set by controls: 0 for no effect and ±100 for the full control effect
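Cell-based growth assay: transgenic P. falciparum expressing firefly luciferase, cultured in red cells within RPMI 1640 containing 0.5% w/v Albumax, 24 mM bicarbonate and gentamycin. A drop in luciferase activity indicates inhibition.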
NS1 inh = influenza NS1 inhibition | Potency, µM (series often up to 46.1 µM), for inactives: at the highest dose activity, positive = more growth | actives 0.4% (n = 270,000); note: potency is the fitted concentration of half-maximal effect; actives are rising curves; nearly all actives have a fitted effect of over 50% in size
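OD600 was taken as the measure of yeast growth restored by compound in an NS1-expressing S. cerevisiae strain. Cells had been washed out of glucose medium and diluted 1:100 into galactose -URA medium, pH 6.0.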
SARS PLpro yeast-1 = blocks SARS-CoV papain-like protease in a yeast assay. S. cerevisiae expressing SARS-CoV PLpro, growth rescue. Potency, µM (doses to about 32.9 µM), inactives show at the top dose activity, positive = growth rescue, actives largely listed as activators. actives 0.19% (n = 330,000). AID 485353; note: potency is the fitted concentration of half-maximal effect; 0% is about no effect; nearly all actives have a fitted effect of over 55% in size
Pf growth 96h = inhibits malaria parasite growth, 96 h. P. falciparum luciferase reporter growth, 96 h. Potency, µM (series often up to 28.7 µM), without a hit: at the top dose activity change, negative = inhibition, most hits filed as inhibitors. actives 6.9% (n = 320,000). AID 504834; active = well fitted inhibition curve with a large enough effect; inconclusive = small, poorly fitted or top-dose-only effect, or another doubt; inactive = no such curve, though single readings can be large or run the other way; note: potency is the fitted concentration of half-maximal effect; % is set by controls: 0 for no effect and ±100 for the full control effect
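Two parasite generations (96 h, 37 C, 5% CO2) of compound exposure in infected erythrocytes (0.05% parasitemia, 2% hematocrit). Luciferase-reporter P. falciparum; decreased luminescence indicates inhibited growth, aimed at apicoplast-acting delayed death.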
Flu NS1 inh = validation of influenza NS1 protein function inhibitors; shares compounds with NS1 inh; influenza NS1 function cell assay, 15-point titration; activity change, negative = inhibition, % at 32.9 µM; 1,400 tested, under 10 active; AID 492980; note: 0% is about no effect
SARS PLpro yeast-2 = Inhibits SARS-CoV PLP in yeast, hit validation. AID 652038. actives 19% (n = 1,000). yeast expressing SARS-CoV PLpro, growth phenotype rescue. calls only. shares compounds with SARS PLpro yeast-1; call rule not given here
The depositor's hits bear a star; i = inactive; ? = inconclusive; · = no result shown; + = active, no number. Compounds with a hit are over-represented: about 10% of the library has one in this group of screens. Unless noted, calls come from the whole dose curve.

SMILES	Pf growth 48h	NS1 inh	SARS PLpro yeast-1	Pf growth 96h	SARS PLpro yeast-2	others
Cc1ccsc1C1Nc2ccc3ncccc3c2C2=C1C(=O)CC(C)(C)C2 (configuration not stated)	1.65µM*	21.2%	11.2µM*	1.17µM*	i
CN(C)C(Cc1ccccc1)C(=O)c1ccc(-c2ccccc2)cc1 (configuration not stated)	·	-80.4%	3.16µM*	?	i
CN1CCCC[C@@H]1CCN1CCCCC1	·	-1.4%	·	·	·
C(=N\n1c2ccccc2c2ccccc21)/c1ccccc1	45.5%	3.7%	-1.1%	-5.9%	·
COc1cc2c(cc1OC)CN(CC(=O)Nc1ccc(F)cc1)C(C(=O)O)C2 (configuration not stated)	3.0%	-4.3%	-3.2%	0.0%	·
CCOc1ccc(-c2nnc3ccc(SCC(=O)Nc4nc5ccccc5s4)nn23)cc1	-38.8%	-11.5%	?	-68.9%	i
Nc1nc2ccc([N+](=O)[O-])cc2[nH]1	?	0.0%	0.3%	-13.2%	·
CCc1ccc(S(=O)(=O)NCc2csc(C)n2)cc1	-7.6%	3.0%	1.9%	0.0%	·
Cc1ccc(C(=O)NC(=S)Nc2ccccc2N2CCCC2)cc1[N+](=O)[O-]	-19.6%	17.1%	?	10.8%	+
COc1cc(OC)cc(C(=O)N[C@H](C(=O)OCC(=O)Nc2cccc(F)c2)C(C)C)c1	19.0%	-46.0%	3.55µM*	-3.5%	i
O=C(OCc1ccccc1)c1ccc2c(c1)-c1ccccc1C2=O	9.28µM*	0.7%	15.8µM*	?	i
CCOC(=O)C1=C(COC(=O)/C=C/c2ccco2)NC(=O)NC1C (configuration not stated)	7.5%	·	?	53.7%	i
CN1CCOC(c2ccccc2)c2ccccc2C1 (configuration not stated)	28.7%	-1.6%	5.01µM*	10.4µM*	i
O=C(NNC(=O)c1cc(Cl)ccc1O)c1cccc(S(=O)(=O)N2CCOCC2)c1	?	·	?	-7.9%	+
Cc1cccc(NC(=O)Cn2cnc3c(oc4nc5c(cc43)COC(C)(C)C5)c2=O)c1	-0.1%	-4.8%	12.6µM*	0.0%	i
CC(OC(=O)CNC(=O)c1ccccc1)C(=O)Nc1ccc(S(=O)(=O)N2CCOCC2)cc1 (configuration not stated)	5.8%	·	?	0.1%	i
COc1cccc(C(=O)NC(=S)NCc2ccco2)c1	70.4%	1.3%	?	3.7µM*	+
COC(=O)Cc1c(C)nc2nc(-c3ccc(Cl)cc3)[nH]n2c1=O	·	-0.2%	?	9.5%	i
Cc1cccnc1NC(=O)c1cccc(S(=O)(=O)NCc2ccccc2)c1	?	·	3.6%	0.9%	·
COc1ccc(CNC(=O)C2CCN(S(=O)(=O)N3CCCC3)CC2)c(OC)c1	-9.0%	?	-12.4%	24.2%	·	Flu NS1 inh=-22.8
O=C(CC(Nc1ccc(F)cc1)c1ccccc1)c1ccccc1 (configuration not stated)	17.5%	-0.4%	3.16µM*	62.8%	i
CC(C(=O)NCc1ccc2c(c1)OCO2)N1c2cccc3cccc(c23)S1(=O)=O (configuration not stated)	?	9.8%	?	6.3%	+
C/C(CC(c1ccccc1)c1c(O)c2ccccc2oc1=O)=N\NC(N)=S (configuration not stated)	?	2.6%	11.2µM*	10.4µM*	i
CC1CCN(c2c([N+](=O)[O-])nn(-c3ccc4c(c3)OCCO4)[n+]2[O-])CC1	·	-3.9%	3.98µM*	·	i
CC(=O)N/C(=C\c1cccc([N+](=O)[O-])c1)C(=O)NC1CCCCC1	8.8%	11.2µM*	?	-13.9%	i	Flu NS1 inh=5.4
SMILES	Pf growth 48h	NS1 inh	SARS PLpro yeast-1	Pf growth 96h	SARS PLpro yeast-2	others
CCOC(=O)C1CCCN(C(=S)NC(=O)c2cc(Br)ccc2Cl)C1 (configuration not stated)	44.3%	·	4.7%	76.7%	·
CCOC(=O)CCN1C(=O)c2ccccc2Sc2ncccc21	3.3%	4.9%	1.6%	?	·
O=C(NN=C1CCCCC1)c1ccccc1-n1cccc1	9.8%	8.5%	-1.7%	12.0%	·
Cc1cc2cc(CNC(=O)Nc3cccc(Cl)c3)ccc2n1C	-8.6%	?	-5.5%	2.3%	·	Flu NS1 inh=16.3
Cc1ccc(C(=O)C(C)N2C(=O)NC(C)(c3ccccc3)C2=O)cc1 (configuration not stated)	1.2%	·	0.9%	5.6%	·
Cc1onc(-c2ccccc2)c1C(=O)Nc1ccc(S(=O)(=O)N2CCOCC2)cc1	-11.7%	-5.5%	1.2%	196.1%	·
Cc1ccc(NC(=O)C(Nc2cccc(C)c2)c2ccccc2)cc1 (configuration not stated)	-26.1%	?	-41.6%	?	·	Flu NS1 inh=?
Fc1ccc(-c2csc(N3CCC(c4ccccc4)C3)n2)cc1 (configuration not stated)	99.4%	?	0.8%	191.9%	·	Flu NS1 inh=-25.4
O=C(CN1C(=O)NC2(CCCCCC2)C1=O)NC1CCCCCCC1	4.6%	·	5.4%	13.8%	·
COc1ccc(OC)c(S(=O)(=O)N2CCCC2C(=O)N2CCc3ccccc3C2)c1 (configuration not stated)	1.8%	?	1.6%	2.0%	·	Flu NS1 inh=?
O=C(NCc1ccccc1F)C1CCCN(S(=O)(=O)c2ccc(-n3cnnn3)cc2)C1 (configuration not stated)	13.9%	7.1%	1.8%	-6.0%	·
Cc1cc(OCC(=O)OCC(=O)c2ccc[nH]2)ccc1Cl	-2.2%	·	2.2%	0.0%	·
COc1cccc(C(CNC(=O)C(c2ccccc2)c2ccccc2)N(C)C)c1 (configuration not stated)	-5.6%	4.0%	0.1%	-15.2%	·
O=C1CN=C(Nc2ccccc2Cl)N1Cc1ccc2c(c1)OCO2	8.9%	24.3%	0.7%	49.0%	·
COc1ccccc1[C@@H]1C(c2cccc(C)c2)=NN(c2ccc(Br)cc2)[C@H]1C(=O)N1CCOC1=O	·	·	3.98µM*	·	i
CC(C)c1nc(CNC(=O)c2ccc(OC3CCN(Cc4ccccn4)CC3)cc2)cs1	-24.8%	-1.6%	0.6%	-36.3%	·
COC(C(=O)Nc1ccc(F)cc1)c1ccccc1 (configuration not stated)	-1.6%	4.8%	15.8µM*	8.4%	i
Cc1sc(NC(=O)c2sc3nc4c(C)cccc4cc3c2N)c(C#N)c1C	?	?	3.7%	?	·	Flu NS1 inh=4.8
O=C(Nc1ccc(F)cc1)c1ccccc1	·	-11.6%	?	111.8%	i
COc1cccc(-n2c(SCc3cc(=O)oc4cc(O)c(O)cc34)nc3ccccc3c2=O)c1	34.1%	?	14.1µM*	?	i	Flu NS1 inh=-15.4
CCN(CC(=O)Nc1cc(C)nn1-c1nc(C)cc(C)n1)Cc1ccccc1	·	-13.1%	?	4.15µM*	i
O=C(O)c1ccc(NCc2ccc3c(c2)OCO3)cc1	·	-101.9%	?	?	i
NC(=O)C1CCN(C(=O)c2cc(Cl)c3c(c2)OCCO3)CC1	·	·	2.51µM*	·	i
